NADH enzymes: inhibition of NAD/NADH coupling enzymes, library profiling; coupled PK/LDH NADH assays, four targets; hit rate 0.02% among 65,000; IC50, µM (highest dose often 10 µM); AID 774;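 active means single-dose screening hits from any of four coupled enzyme assays that gave an IC50 when retested across doses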;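 further: the DPM-DC format reads NADH fluorescence rather than 340 nm absorbance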
Spn MK inh: blocks S. pneumoniae mevalonate kinase; hit rate 0.48% among 65,000; AID 555; purified MK, PK/LDH-coupled NADH absorbance 340 nm; inhibition, % at 10 µM;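 active means ranked among the strongest by inhibition in the single 10 µM screen, a fixed top-ranked set picked for dose follow-up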
Spn DPM-DC inh: inhibitors of Streptococcus pneumoniae diphosphomevalonate decarboxylase; AID 556; purified DPM-DC, PK/LDH coupled NADH fluorescence; calls only at 10 µM; hit rate 0.49% among 65,000;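 active means the 320 compounds with the highest percent inhibition in the single-dose primary screen, excluding strongly autofluorescent ones, cut at about 32% in these data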;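 further: kinetic rate of NADH fluorescence loss reporting ADP formed by the decarboxylase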
Spn PMK inh: inhibitors of Streptococcus pneumoniae phosphomevalonate kinase; purified PMK, PK/LDH-coupled NADH absorbance 340 nm; inhibition, % at 10 µM; hit rate 0.49% among 65,000; AID 539;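 active means top-ranked compounds by inhibition in the single 10 µM screen, taking a fixed number of the strongest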
Autofluor 339: intrinsic fluorescence of library compounds, ex339/em460 – biochemical, MLSMR library, data from DPM-DC assay, artefact control, profiling panel | compound autofluorescence, ex339/em460 nm, NADH buffer; stronger effect = higher value; 1 = no-compound wells, NADH background | fluorescence fold increase at 10 µM | hit rate 5.5% among 65,000;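 active means at 10 µM, mean starting fluorescence two-fold or more over control wells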;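 further: signal is the first read of a kinetic run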
Abs 340nm: compounds absorbing at 340 nm. compound absorbance at 340 nm, fold over control. fold change at 10 µM. 65,000 tested, under 10 active. AID 708;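 active means at 10 µM dose, initial 340 nm absorbance at least 2 fold that of control wells; inactive means change under 2 fold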;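 further: initial absorbance extrapolated from kinetic A340 decline of NADH oxidation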
Numbers stand for hits; 0 = inactive; - = not tested or not shown; + = active, no number. The list is not random: actives were taken first. Their share in the collection is about 6.3%.

SMILES | NADH enzymes | Spn MK inh | Spn DPM-DC inh | Spn PMK inh | Autofluor 339 | Abs 340nm
CCOc1nc(-c2ccccc2)ccc1-c1noc(-c2cccnc2)n1 | 0 | 0 | - | 0 | 0 | 0
CCCCc1cc(=O)oc2c(CN3CCCC3)c(O)c(Cl)cc12 | 0 | 0 | - | 0 | 3 | 0
CC(C)NC(=O)CSc1nncn1-c1ccccc1 | 0 | 0 | 0 | 0 | 0 | 0
ONC=Nc1cccc2nonc12 | 0 | 0 | 0 | 0 | 0 | 0
COc1ccccc1C(=O)N1CCN(c2nc3cc(C)c(C)cc3cc2C#N)CC1 | 0 | 0 | 0 | 0 | 2.8 | 0
CC12CC(NC(=O)N1CCc1ccccc1)c1cc(Cl)ccc1O2 (stereo not drawn) | 0 | 0 | 0 | 0 | 0 | 0
CCN(CC)CC(=O)Nc1cc(C)c2c(=O)oc3ccccc3c2n1 | 0 | 0 | 0 | 0 | 0 | 0
O=C(c1ccccc1F)N1CCC(N2CCCCCC2)CC1 | 0 | 0 | 0 | 0 | 0 | 0
COc1ccc(CCn2c(C)cc3c(c2=O)C(c2ccc4c(c2)OCO4)C(C#N)=C(N)O3)cc1OC (stereo not drawn) | 0 | 0 | 0 | 0 | 0 | 0
COc1nc(-c2ccccc2)ccc1-c1noc(-c2ccccc2)n1 | 0 | 0 | 0 | 0 | 0 | 0
Cn1nc(-c2ccc(Cl)cc2)c2cc(C(=O)NCCCN3CCOCC3)sc21 | 0 | 0 | - | 0 | 2.1 | 0
Cc1ccccc1N(Cc1nnc2n1CCCCC2)C(=O)Nc1ccccc1 | 0 | 0 | 0 | 0 | 0 | 0
CCNc1nnc(-c2ccccc2OC)s1 | 0 | 0 | - | 0 | 2.1 | 0
COc1ccc(-c2noc(-c3ccccc3F)n2)cc1 | 0 | 0 | 0 | 0 | 0 | 0
CCN1CCN(C(CNS(=O)(=O)c2ccc(OC)cc2)c2cccnc2)CC1 (stereo not drawn) | 0 | 0 | 0 | 0 | 0 | 0
CS(=O)(=O)N(CC(=O)N1CCN(c2ccccc2)CC1)C1CCCCC1 | 0 | 0 | 0 | 36.0 | 0 | 0
CCN1CCN(Cc2c(O)ccc3c(=O)c(-c4ccccc4OC)coc23)CC1 | 0 | 0 | - | 0 | 5 | 0
CC1CN(S(=O)(=O)c2cccc(-c3cn4cccnc4n3)c2)CC(C)O1 (stereo not drawn) | 0 | 0 | - | 0 | 3.8 | 0
CCOC(=O)c1cnn2c1[nH]c(=O)c1ccccc12 | 0 | 0 | - | 0 | 2.3 | 0
Cc1n[nH]c(C)c1S(=O)(=O)N(CC(=O)Nc1ccc2c(c1)OCCO2)c1ccc(C(C)C)cc1 | 0 | 0 | 0 | 0 | 0 | 0
COc1ccc(OC)c2c(C)cc(N3CCCN(C)CC3)nc12 | 0 | 0 | - | 0 | 2.2 | 0
CCCCOC(=O)c1ccc(NC(=O)c2cnc3n(c2=O)CCS3)cc1 | 0 | 0 | 0 | 0 | 2 | 0
COC(=O)Nc1ccc(S(=O)(=O)N2c3ccccc3CCC2C)cc1 (stereo not drawn) | 0 | 0 | 0 | 0 | 0 | 0
Clc1c(-c2nnc3n2CCC3)sc2ccccc12 | 0 | 0 | + | 0 | 0 | 0
COc1ccc(CCN(Cc2cc3cc(C)ccc3[nH]c2=O)C(=O)N2CCCC2)cc1OC | 0 | 0 | 0 | 0 | 0 | 0
SMILES | NADH enzymes | Spn MK inh | Spn DPM-DC inh | Spn PMK inh | Autofluor 339 | Abs 340nm
CC(C)(C)NC(=O)c1ccc2nccnc2c1 | 0 | 0 | 0 | 0 | 0 | 0
Cc1nnc(SCC(=O)Nc2nsc(-c3ccccc3)n2)s1 | 0 | 0 | 0 | 38 | 0 | 0
COC(=O)Cc1c(C)c2c(OCc3nn[nH]n3)cc(C)cc2oc1=O | 0 | 0 | - | 0 | 3.78 | 0
CN(C)/C=C1\C(=O)c2ccc(N(C)C)nc2CC1c1ccccc1 (stereo not drawn) | 0 | 0 | 0 | 0 | 2.02 | 0
O=C1CC(NCc2ccc3c(c2)OCO3)C(=O)N1Cc1ccc2c(c1)OCO2 (stereo not drawn) | 0 | 0 | 0 | 0 | 0 | 0
O=C(CSc1c2c(nc3ccc(Cl)cc13)CCCC2)N1CCN(C(=O)c2ccco2)CC1 | 0 | 0 | 0 | 0 | 0 | 0
CN1C(=O)c2ccccc2N(C)C1c1ccc2c(c1)OCO2 (stereo not drawn) | 0 | 0 | - | 0 | 3.9 | 0
O=C(O)Cn1nc(C(F)(F)F)c2c1CCC2 | 0 | 0 | 0 | 0 | 0 | 0
Cc1ccc(S(=O)(=O)Cn2nnnc2C(c2ccc(F)cc2)N2CCC(C(N)=O)CC2)cc1 (stereo not drawn) | 0 | 0 | 0 | 0 | 0 | 0
c1cncc(-c2nc3c4ccccc4nc(N4CCC(N5CCCCC5)CC4)n3n2)c1 | 0 | 0 | 0 | 0 | 0 | 0
COc1ccccc1N(CCC#N)C(=O)CSc1nc(-c2ccccc2)cn1N | 0 | 0 | 0 | 0 | 0 | 0
CCN(Cc1cc2ccccc2[nH]c1=O)C(=O)C1CCCCC1 | 0 | 0 | 0 | 0 | 0 | 0
Cc1cc(Nc2ccccc2)nc(-c2ccccc2O)n1 | 0 | 0 | 0 | 0 | 2.2 | 0
Cc1cc(C)n2nc3nc(N4CCCC4)nc(-c4ccccc4)c3c2n1 | 0 | 0 | 0 | 0 | 3.2 | 0
Cc1cc(NC(=O)NC2CCCN2S(=O)(=O)c2ccc(Cl)cc2)no1 (stereo not drawn) | 0 | 0 | 0 | 0 | 0 | 0
CCC(C)NCC(=O)Nc1ccc(-c2nc3cc(NC(=O)CNC(C)CC)ccc3o2)cc1 (stereo not drawn) | 0 | 0 | - | 0 | 3.7 | 0
O=C(COc1ccc2c(c1)C(=O)CC1(CCCCC1)O2)NCc1ccccn1 | 0 | 0 | - | 0 | 5.1 | 0
Cc1ccc(S(=O)(=O)c2cc3c(=O)n4ccccc4nc3n(Cc3ccco3)c2=N)cc1 | 0 | 0 | - | 0 | 3.6 | 0
CCOc1ccccc1-n1c(SCC(=O)NC(C)CC)nnc1-c1ccoc1C (stereo not drawn) | 0 | 0 | 0 | 0 | 0 | 0
Cc1cc2n(n1)C(c1ccc3c(c1)OCO3)Nc1ccccc1-2 (stereo not drawn) | 0 | 0 | 0 | 0 | 2.28 | 0
O=C(Nc1cc(C(F)(F)F)ccc1N1CCOCC1)C1Cc2ccccc2CN1C(=O)c1ccco1 (stereo not drawn) | 0 | 0 | 0 | 0 | 0 | 0
Cc1cccc(NC(=O)c2sc3nc(-c4ccccc4)cn3c2C)n1 | 0 | 0 | 0 | 0 | 0 | 0
COCCOC(=O)c1c(C)oc2ccc(OC(=O)c3ccc4c(c3)OCO4)cc12 | 0 | 0 | 0 | 0 | 0 | 0
c1ccc(-c2nc(-c3ccco3)cs2)nc1 | 0 | 0 | - | 0 | 2.1 | 0
N#Cc1c(N2CCOCC2)nc(-c2ccco2)c2c1CCCC2 | 0 | 0 | - | 0 | 2.3 | 0
SMILES | NADH enzymes | Spn MK inh | Spn DPM-DC inh | Spn PMK inh | Autofluor 339 | Abs 340nm
CCOC(=O)c1c(-c2ccc(C)s2)csc1NC(=O)c1ccco1 | 0 | 0 | 0 | 0 | 3.48 | 0
CCOc1nc(-c2ccccc2)ccc1-c1noc(-c2ccco2)n1 | 0 | 0 | 0 | 0 | 2.6 | 0
COc1ccc2[nH]c(=O)c(CN(C)C(=O)C3CCCCC3)cc2c1 | 0 | 0 | - | 0 | 3.5 | 0
Cc1ccc(S(=O)(=O)c2cc3c(=O)n4ccccc4nc3n(CC3CCCO3)c2=N)cc1 (stereo not drawn) | 0 | 0 | 0 | 0 | 0 | 0
Cn1c(-c2ccc(N)cc2)nc2ccccc21 | 0 | 0 | + | 0 | 3.89 | 0
CCOC(=O)c1c(NC(=O)c2ccc(-n3cnnn3)cc2)sc2c1CCCC2 | 0 | 0 | 0 | 0 | 3 | 0
O=c1oc(-c2cccs2)nc2c1cnn2-c1ccccc1 | 0 | 0 | - | 0 | 2.2 | 0
CCOC(=O)c1c(CN2CCN(CCO)CC2)n(C)c2cc(Br)c(OC)cc12 | 0 | 0 | 0 | 0 | 0 | 0

Compound activity from PubChem BioAssay.
